Results as given in PubChem BioAssay (EPA / NIEHS).
Records with an inconclusive call do not appear. Active and inactive are the calls of the source. How the source made its calls, unless noted: active means hit-call score of the fitted dose curve at least 0.9, where 1 is the maximum; inconclusive means response in the unintended direction; inactive means score below 0.9.

Legend:
[1] = CCTE_Harrill_HTTr_Viability_MCF7: CCTE's 6-hour Cell Viability Assessment for the High-Throughput Transcriptomics (HTTr) Platform, in MCF-7 cells cultured in DMEM + 10% fetal bovine serum, Harrill Lab (AID 2284010; active means hit-call score of the fitted dose curve at least 0.9, where 1 is the maximum; inactive means score below 0.9)
Outline: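 PI exclusion, high-content imaging; 8-pt dilution series, 6 h exposure; bidirectional fit vs DMSO (neg. ctrl/baseline); gain of signal = loss of membrane integrity.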

[2] = CCTE_Harrill_HTTr_CellCount_MCF7: CCTE's Cell Proliferation Assessment for the High-Throughput Transcriptomics (HTTr) Platform, Harrill Lab (AID 2284012);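 further: count of Hoechst-stained nuclei per well by high-content imaging in MCF-7 cells; cells exposed to compound for six hours; intended direction is loss of nuclei count meaning fewer cells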
Outline: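 Readout: Hoechst nuclear count by high-content imaging. MCF-7, 8-point dilution series, 6 h exposure. Bidirectional fit vs DMSO baseline.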

[3] = biological target: Estrogen receptor (Homo sapiens) (UniProt P03372); assay: CCTE_Deisenroth_AIME_96WELL_LUC_Active: CCTE's 96-well Estrogen Receptor Transactivation Assay with AIME metabolic competence (ERTA luciferase; metabolism positive), Deisenroth Lab (AID 2284023)
Outline: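 Metabolism-positive mode: induced rat hepatic S9 in alginate microspheres conditions test solutions (0.002 - 200 uM, 10 points) for 2 hours. VM7Luc4E2 ER luciferase reporter cells then exposed 24 h; positive-direction fit against 17beta-estradiol, n=4 typical.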

[4] = biological target: Estrogen receptor (Homo sapiens) (UniProt P03372); assay: CCTE_Deisenroth_AIME_96WELL_LUC_Inactive: CCTE's 96-well Estrogen Receptor Transactivation Assay without AIME metabolic competence (ERTA luciferase; metabolism negative), Deisenroth Lab (AID 2284025)
Outline: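 Metabolism-negative arm: chemicals (0.002–200 uM, 10 points) incubated 2 h with alginate-water microspheres, then medium moved onto VM7Luc4E2 cells for 24 h luciferase read-out. Positive direction vs 17beta-estradiol; n≥4 experiments.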

[5] = CCTE_Deisenroth_AIME_96WELL_CTox_Active: Cytotoxicity Assessment (CTOX) in CCTE's 96-well Estrogen Receptor Transactivation Assay with AIME metabolic competence (metabolism positive), Deisenroth Lab (AID 2284028)
Outline: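 Cytotoxicity in VM7Luc4E2 breast cells after 24 h exposure to medium from a 2 h metabolic pre-incubation with induced rat hepatic S9 in alginate microspheres; fluorescent live-cell protease readout, 10-point series 0.002–200 uM, n=4.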

Sequence of Estrogen receptor (Homo sapiens) (P03372 whole entry, looked up): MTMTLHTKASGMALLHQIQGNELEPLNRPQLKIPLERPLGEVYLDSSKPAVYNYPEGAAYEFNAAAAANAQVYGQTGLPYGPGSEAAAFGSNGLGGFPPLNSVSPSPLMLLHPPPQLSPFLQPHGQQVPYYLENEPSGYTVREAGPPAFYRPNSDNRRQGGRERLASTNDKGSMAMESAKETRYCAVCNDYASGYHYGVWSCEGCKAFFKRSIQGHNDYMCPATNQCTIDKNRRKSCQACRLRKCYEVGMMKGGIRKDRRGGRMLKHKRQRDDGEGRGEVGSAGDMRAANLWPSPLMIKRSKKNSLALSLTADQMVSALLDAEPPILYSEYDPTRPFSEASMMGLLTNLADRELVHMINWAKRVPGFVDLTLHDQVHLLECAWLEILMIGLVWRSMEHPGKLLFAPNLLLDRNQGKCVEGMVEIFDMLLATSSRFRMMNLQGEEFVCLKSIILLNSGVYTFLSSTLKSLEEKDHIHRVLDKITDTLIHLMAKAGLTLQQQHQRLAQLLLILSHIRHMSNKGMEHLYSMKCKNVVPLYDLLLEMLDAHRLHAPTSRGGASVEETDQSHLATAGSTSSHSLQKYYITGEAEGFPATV

SMILES | outcome [1] | outcome [2] | outcome [3] | AC50 [4] | outcome [5]
CCCCOC(=O)[C@@H](C)Oc1ccc(Oc2ccc(C(F)(F)F)cn2)cc1 | inactive | inactive | – | – | –
CCOC(=O)c1ccc(O)cc1 | inactive | inactive | inactive | 40.7 µM (active) | inactive
CCOC(=O)COc1cc(-n2ncc(C(F)(F)F)c(C)c2=O)c(F)cc1Cl | inactive | inactive | – | – | –
CCSC(=O)N(CC(C)C)CC(C)C | inactive | – | – | – | –
C[C@]12C[C@H](O)[C@H]3[C@@H](CCC4=CC(=O)CC[C@@]43C)[C@@H]1CC[C@@H]2C(=O)CO | inactive | inactive | inactive | 0.000209 µM (active) | inactive
